40 compounds from PubChem BioAssay (EPA / NIEHS) can be followed below.

Values joined by “and” are separate entries in the source; they are usually repeats but may differ in a detail not shown here. Equal entries are not always repeated. Records with an inconclusive call do not appear. Active and inactive are the calls of the source. How the source made its calls: active means hit-call score of the fitted dose curve at least 0.9, where 1 is the maximum; inconclusive means response in the unintended direction; inactive means score below 0.9. *1 amine or outer side, *2 acyl side, *3 side chain or, on linkers, in order; H or OH if unused. Where a SMILES comes first, the peptide text is derived from it. Bridges are numbered along the chain shown (N, C = ends). Roman numbers before positions name the chains, in order. [ ]: non-standard residue; d: D form. Actinocin(9to1) = Cc1c2oc3c(C)ccc(C(=O)[*:1])c3nc-2c(C(=O)[*:2])c(N)c1=O; NMeV = CN[C@H](C(=O)O)C(C)C; Sar = CNCC(=O)O

The target in the first assay is Cellular tumor antigen p53 (Homo sapiens) (UniProt P04637). Description: TOX21_p53_BLA_p2_ratio: Tox21 HCT-116 p53 Agonism Beta-lactamase Assay, Ratio, Phase 2 (AID 2283592). The method in brief: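 Gain-of-signal p53 agonism was scored from the beta-lactamase FRET ratio (460/530 nm, 405 nm excitation) in HCT116 cells treated 16 h at 37C, 5% CO2, with DMSO serving as negative control and baseline.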
Sequence of Cellular tumor antigen p53 (Homo sapiens) (P04637 whole entry, looked up): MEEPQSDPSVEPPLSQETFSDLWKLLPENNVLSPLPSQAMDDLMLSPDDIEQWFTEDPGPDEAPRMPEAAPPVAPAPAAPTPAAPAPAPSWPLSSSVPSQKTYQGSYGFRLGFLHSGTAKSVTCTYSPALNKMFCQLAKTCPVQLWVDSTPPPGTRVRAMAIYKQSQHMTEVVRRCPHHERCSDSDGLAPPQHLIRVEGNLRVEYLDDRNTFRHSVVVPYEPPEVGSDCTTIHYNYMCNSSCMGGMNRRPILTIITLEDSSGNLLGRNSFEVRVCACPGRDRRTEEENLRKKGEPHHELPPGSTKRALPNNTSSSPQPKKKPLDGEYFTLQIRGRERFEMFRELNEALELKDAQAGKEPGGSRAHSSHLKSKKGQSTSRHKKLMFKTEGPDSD
As for `CC1C(=O)CC2C3(C)CCC2(C(C)C(=O)O)C(=O)C13` (stereo not given), the result was inactive.
On the same count and under the same terms, then `O=S(=O)(O)CCCS(=O)(=O)O`, with “inactive”.
On the same count and under the same terms, then `CC[C@H](C)C(=O)O[C@H]1CCC=C2C=C[C@H](C)[C@H](CC[C@@H]3C[C@@H](O)CC(=O)O3)[C@H]21`, with “inactive”.
The same measure, in the same setting: the value for `O=C(O)P(=O)(O)O` was “inactive”.
Consider `N[C@@H](Cc1cc(I)c(O)c(I)c1)C(=O)O`, for which the result was inactive.
Still for that read-out and setting: the value for `NC(Cc1ccc(F)cc1)C(=O)O` (stereo not given) was “inactive”.
On the same count and under the same terms, the value for `Cc1cc(C2CCCCC2)n(O)c(=O)c1` was “inactive”.
The same measure, in the same setting: then `C[C@@H]1C[C@H]2[C@@H]3C[C@H](F)C4=CC(=O)C=C[C@]4(C)[C@@]3(Cl)[C@@H](O)C[C@]2(C)[C@H]1C(=O)COC(=O)C(C)(C)C`, with “inactive”.
The AC50 is the concentration at which the activity in the assay is half-maximal. As to `CC(=O)[C@]1(O)Cc2c(O)c3c(c(O)c2[C@@H](O[C@H]2C[C@H](N)[C@H](O)[C@H](C)O2)C1)C(=O)c1c(O)cccc1C3=O`, the AC50 is 346 nM (active) and 263 nM (active).
With `CN1C[C@@H]2C[C@H]1CN2c1cc2c(cc1F)c(=O)c(C(=O)O)cn2C1CC1`, the result was inactive.
On the same count and under the same terms, then `CCOC(=O)c1c(N)sc2c1CCN(Cc1ccccc1)C2`, with “inactive”.
Consider `CC(C)NCC(O)c1ccc2ccccc2c1` (stereo not given), for which the result was inactive.
As for `Nc1ccn(C2CO[C@H](CO)O2)c(=O)n1` (stereo not given in full), the AC50 was 5.86e-05 µM (active).
For `c1ccc(-n2cnnn2)cc1`, the result was inactive.
On the same count and under the same terms, the value for `C[C@@H]1C[C@H]2[C@@H]3CCC4=CC(=O)C=C[C@]4(C)[C@@]3(F)[C@@H](O)C[C@]2(C)[C@@]1(O)C(=O)CO` was “inactive”.
`O=C(O)c1cc(=O)c2c(OCC(O)COc3cccc4oc(C(=O)O)cc(=O)c34)cccc2o1`: the outcome was inactive.
For the compound `CC(C)=C1CC[C@@H](C)CC1=O`, the result was inactive.
Still for that read-out and setting: the value for `CCCCCCCCCCC[C@@H](C[C@@H]1OC(=O)[C@H]1CCCCCC)OC(=O)[C@H](CC(C)C)NC=O` was “inactive”; that for `O=S(O)CO` was “inactive”.
Regarding `Oc1ccc(OCc2ccccc2)cc1`, the AC50 was 25.1 µM (active) and 9.17 µM (active).
Turning to `CC(C)(C)NC[C@H](O)COc1nsnc1N1CCOCC1`, the result was inactive.
As for `c1ccc([C@H]2CN3CCSC3=N2)cc1`, the result was inactive.
With `C=C(C)C(=O)OCCCC`, the outcome was inactive.
In the case of `CO[C@@H]1[C@@H](OC)[C@H](C)[C@@](O)(CC(=O)O)O[C@H]1[C@H](C)[C@H]1O[C@@]2(CC[C@@](C)([C@H]3CC[C@@](C)([C@@H]4O[C@@H]([C@H]5O[C@](C)(O)[C@H](C)C[C@@H]5C)C[C@@H]4OC4C[C@H](OC)[C@@H](OC)[C@H](C)O4)O3)O2)C[C@H](O)[C@H]1C` (stereo not given in full), the AC50 was 8.98 µM (active).
The same measure, in the same setting: the value for `CO[C@H](C(=O)[C@@H](O)[C@@H](C)O)C1Cc2cc3cc(O[C@H]4C[C@@H](O[C@H]5C[C@@H](O)[C@H](O)[C@@H](C)O5)[C@@H](O)[C@@H](C)O4)c(C)c(O)c3c(O)c2C(=O)[C@H]1O[C@H]1C[C@@H](O[C@H]2C[C@@H](O[C@H]3C[C@](C)(O)[C@H](O)[C@@H](C)O3)[C@H](O)[C@@H](C)O2)[C@H](O)[C@@H](C)O1` (stereo not given in full) was 23.8 nM (active) and 43.4 nM (active); that for `Nc1ccccc1O` was 41 µM (active).
With `CCCCCCCCCCCCCCC[C@H](O)[C@@H](N)CO`, the outcome was inactive.
With `[Cl-].[Cl-].[NH2-].[NH2-].[Pt+4]`, the result was inactive.
In the case of `CC(=O)O[Si](C)(OC(C)=O)OC(C)=O`, the outcome was inactive.
On the same count and under the same terms, the value for `O=C(O)CCCc1ccccc1` was “inactive”; that for `CC(CO)Oc1ccccc1` (stereo not given) was “inactive”.
Turning to `Nc1ncnc2c1ncn2[C@@H]1O[C@H](COP(=O)(O)OP(=O)(O)OP(=O)(O)O)[C@@H](O)[C@H]1O`, the result was inactive.
In the case of `CCCCCCCCCCCl`, the result was inactive.
For the compound `CCOC(=O)COc1ccc(C)cc1`, the outcome was inactive.
For the compound `CCO[Si](CC(C)C)(OCC)OCC`, the result was inactive.
On the same count and under the same terms, the value for `COc1ccccc1C=CC=O` was “inactive”; that for `CCCCCCCCS` was “inactive”.
`Cc1c2oc3c(C)ccc(C(=O)N[C@@H]4C(=O)N[C@H](C(C)C)C(=O)N5CCC[C@H]5C(=O)N(C)CC(=O)N(C)[C@@H](C(C)C)C(=O)O[C@@H]4C)c3nc-2c(C(=O)N[C@@H]2C(=O)N[C@H](C(C)C)C(=O)N3CCC[C@H]3C(=O)N(C)CC(=O)N(C)[C@@H](C(C)C)C(=O)O[C@@H]2C)c(N)c1=O` (I: T[dV]P[Sar][NMeV] / II: T[dV]P[Sar][NMeV]; ester I:1-I:C, II:1-II:C; linker I:N-II:N via Actinocin(9to1)): the AC50 is 0.163 nM (active) and 3.91 nM (active).
Turning to `Nc1c2c(nc3ccccc13)CCCC2`, the outcome was inactive.
For `CN1C(=O)CN2CCc3ccccc3C2c2cc(Cl)ccc21` (stereo not given), the AC50 is 35.6 µM (active).

Tested on in the next assay: not listed separately
Description: TOX21_p53_BLA_p3_viability: Viability Assessment in the Tox21 HCT-116 p53 Agonism Beta-lactamase Assay, Phase 3 (AID 2283593).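 Further: cells exposed to compound for 16 h before reading.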 The method in brief: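 HCT116 cells, 4000/well, dosed 5 h after plating by pin transfer (217-fold dilution from DMSO stock) and incubated 16 h at 37C, 5% CO2. Viability read as ATP luminescence with CellTiter-Glo after 30 min at room temperature.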
For `CC1C(=O)CC2C3(C)CCC2(C(C)C(=O)O)C(=O)C13` (stereo not given), the compound was called inactive.
For `O=S(=O)(O)CCCS(=O)(=O)O`, the compound was called inactive.
The same measure, in the same setting: then `CC[C@H](C)C(=O)O[C@H]1CCC=C2C=C[C@H](C)[C@H](CC[C@@H]3C[C@@H](O)CC(=O)O3)[C@H]21`, with “inactive”.
The same measure, in the same setting: the value for `O=C(O)P(=O)(O)O` was “inactive”.
On to `N[C@@H](Cc1cc(I)c(O)c(I)c1)C(=O)O`, for which the compound was classed as inactive.
The same measure, in the same setting: the value for `NC(Cc1ccc(F)cc1)C(=O)O` (stereo not given) was “inactive”.
For the compound `Cc1cc(C2CCCCC2)n(O)c(=O)c1`, the compound was classed as inactive.
Take `C[C@@H]1C[C@H]2[C@@H]3C[C@H](F)C4=CC(=O)C=C[C@]4(C)[C@@]3(Cl)[C@@H](O)C[C@]2(C)[C@H]1C(=O)COC(=O)C(C)(C)C`: the compound was called inactive.
In the case of `CC(=O)[C@]1(O)Cc2c(O)c3c(c(O)c2[C@@H](O[C@H]2C[C@H](N)[C@H](O)[C@H](C)O2)C1)C(=O)c1c(O)cccc1C3=O`, the outcome was inactive.
On the same count and under the same terms, then `CN1C[C@@H]2C[C@H]1CN2c1cc2c(cc1F)c(=O)c(C(=O)O)cn2C1CC1`, with “inactive”; and `CCOC(=O)c1c(N)sc2c1CCN(Cc1ccccc1)C2`, with “inactive”; and `CC(C)NCC(O)c1ccc2ccccc2c1` (stereo not given), with “inactive”.
The same measure, in the same setting: the value for `Nc1ccn(C2CO[C@H](CO)O2)c(=O)n1` (stereo not given in full) was “inactive”; that for `c1ccc(-n2cnnn2)cc1` was “inactive”.
The same measure, in the same setting: then `C[C@@H]1C[C@H]2[C@@H]3CCC4=CC(=O)C=C[C@]4(C)[C@@]3(F)[C@@H](O)C[C@]2(C)[C@@]1(O)C(=O)CO`, with “inactive”; and `O=C(O)c1cc(=O)c2c(OCC(O)COc3cccc4oc(C(=O)O)cc(=O)c34)cccc2o1`, with “inactive”.
Consider `CC(C)=C1CC[C@@H](C)CC1=O`, for which the compound was called inactive.
Take `CCCCCCCCCCC[C@@H](C[C@@H]1OC(=O)[C@H]1CCCCCC)OC(=O)[C@H](CC(C)C)NC=O`: the outcome was inactive.
Take `O=S(O)CO`: the result was inactive.
On the same count and under the same terms, then `Oc1ccc(OCc2ccccc2)cc1`, with “inactive”.
With `CC(C)(C)NC[C@H](O)COc1nsnc1N1CCOCC1`, the compound was classed as inactive.
Still for that read-out and setting: then `c1ccc([C@H]2CN3CCSC3=N2)cc1`, with “inactive”; and `C=C(C)C(=O)OCCCC`, with “inactive”; and `CO[C@@H]1[C@@H](OC)[C@H](C)[C@@](O)(CC(=O)O)O[C@H]1[C@H](C)[C@H]1O[C@@]2(CC[C@@](C)([C@H]3CC[C@@](C)([C@@H]4O[C@@H]([C@H]5O[C@](C)(O)[C@H](C)C[C@@H]5C)C[C@@H]4OC4C[C@H](OC)[C@@H](OC)[C@H](C)O4)O3)O2)C[C@H](O)[C@H]1C` (stereo not given in full), with “inactive”.
Take `CO[C@H](C(=O)[C@@H](O)[C@@H](C)O)C1Cc2cc3cc(O[C@H]4C[C@@H](O[C@H]5C[C@@H](O)[C@H](O)[C@@H](C)O5)[C@@H](O)[C@@H](C)O4)c(C)c(O)c3c(O)c2C(=O)[C@H]1O[C@H]1C[C@@H](O[C@H]2C[C@@H](O[C@H]3C[C@](C)(O)[C@H](O)[C@@H](C)O3)[C@H](O)[C@@H](C)O2)[C@H](O)[C@@H](C)O1` (stereo not given in full): the call was inactive.
Still for that read-out and setting: then `Nc1ccccc1O`, with “inactive”.
As for `CCCCCCCCCCCCCCC[C@H](O)[C@@H](N)CO`, the compound was called inactive.
Still for that read-out and setting: the value for `[Cl-].[Cl-].[NH2-].[NH2-].[Pt+4]` was “inactive”.
In the case of `CC(=O)O[Si](C)(OC(C)=O)OC(C)=O`, the call was inactive.
With `O=C(O)CCCc1ccccc1`, the AC50 was 36.2 µM (active).
For `CC(CO)Oc1ccccc1` (stereo not given), the result was inactive.
For the compound `Nc1ncnc2c1ncn2[C@@H]1O[C@H](COP(=O)(O)OP(=O)(O)OP(=O)(O)O)[C@@H](O)[C@H]1O`, the compound was called inactive.
With `CCCCCCCCCCCl`, the compound was classed as inactive.
Same read-out and setting: then `CCOC(=O)COc1ccc(C)cc1`, with “inactive”; and `CCO[Si](CC(C)C)(OCC)OCC`, with “inactive”.
As for `COc1ccccc1C=CC=O`, the result was inactive.
Same read-out and setting: the value for `CCCCCCCCS` was “inactive”.
Regarding `Cc1c2oc3c(C)ccc(C(=O)N[C@@H]4C(=O)N[C@H](C(C)C)C(=O)N5CCC[C@H]5C(=O)N(C)CC(=O)N(C)[C@@H](C(C)C)C(=O)O[C@@H]4C)c3nc-2c(C(=O)N[C@@H]2C(=O)N[C@H](C(C)C)C(=O)N3CCC[C@H]3C(=O)N(C)CC(=O)N(C)[C@@H](C(C)C)C(=O)O[C@@H]2C)c(N)c1=O` (I: T[dV]P[Sar][NMeV] / II: T[dV]P[Sar][NMeV]; ester I:1-I:C, II:1-II:C; linker I:N-II:N via Actinocin(9to1)), the AC50 was 40.6 µM (active).
Take `Nc1c2c(nc3ccccc13)CCCC2`: the outcome was inactive.
Same read-out and setting: the value for `CN1C(=O)CN2CCc3ccccc3C2c2cc(Cl)ccc21` (stereo not given) was “inactive”.
